The values that follow come from PubChem BioAssay.

Active and inactive are the calls of the source.

Assay [1] has as its system Plasmodium falciparum Sir2 (PF13_0152, Sir2A). Nature of the assay: Plasmodium falciparum Sir2A binding compounds – biochemical, small-molecule microarray, 635 nm fluorescence, primary screen (AID 1098).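 Note: score merges spot fluorescence intensity with its signal-to-noise ratio.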 The settings on record: fluorescence 635 nm, higher = more signal.
The nature of assay [2]: probe aDKK1 binding to arrayed compounds – biochemical, biotinylated probe, 635/667 nm fluorescence, primary screen (AID 1099).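 Note: score merges 667nm spot fluorescence with signal to noise across triplicate slides.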 The settings on record: small-molecule microarray, higher = more signal.
A short description of assay [3]: probe aCHRDL2 binding to arrayed compounds – biochemical, biotinylated probe, 635/667 nm fluorescence, primary screen (AID 1100). The settings on record: small-molecule microarray, higher = more signal.
The nature of assay [4]: change in splice reporter luminescence, either direction, cell-based, HEK293, spliceosome inhibition project, primary screen (AID 1101).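 Note: HEK293 cells carrying a splicing-competent luciferase reporter gene; test concentration not given here.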 The note with it: HEK293 splicing luciferase reporter, 24 h, higher = more signal, called active from +8 up or from −8 down. In general terms: A reporter such as luciferase makes a cellular process visible.
In assay [5] the target is Fibroblast growth factor 10 (Homo sapiens) (UniProt O15520). The experiment in a line: compounds binding fibroblast growth factor 10 – biochemical, small-molecule microarray, 635 nm fluorescence, primary screen (AID 1102). The settings on record: FGF10 binding, fluorescence 635 nm, higher = more signal.
Sequence of Fibroblast growth factor 10 (Homo sapiens) (O15520 whole entry, looked up): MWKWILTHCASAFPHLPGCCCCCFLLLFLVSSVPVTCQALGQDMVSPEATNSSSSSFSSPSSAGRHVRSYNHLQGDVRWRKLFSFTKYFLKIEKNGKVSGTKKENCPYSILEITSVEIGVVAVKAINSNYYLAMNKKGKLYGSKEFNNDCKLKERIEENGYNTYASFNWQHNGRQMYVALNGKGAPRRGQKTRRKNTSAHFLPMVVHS
For assay [6], the system named is glycogen synthase kinase-3 (GSK3A per assay name; protocol says GSK3B). Nature of the assay: compounds binding glycogen synthase kinase-3 – biochemical, small-molecule microarray, 635 nm fluorescence, GSK3A, primary screen (AID 1103). Note: the record names both GSK3A and GSK3B. The note with it: fluorescence 635 nm, higher = more signal.
The target of assay [7] is Epidermal growth factor receptor (Homo sapiens) (UniProt P00533). Nature of the assay: compounds binding epidermal growth factor receptor – biochemical, small-molecule microarray, 635 nm fluorescence, primary screen (AID 1104).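 Note: score merges 667 nm emission intensity with spot signal to noise over triplicate slides.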 The settings on record: EGFR binding, higher = more signal.
Sequence of Epidermal growth factor receptor (Homo sapiens) (P00533 whole entry, looked up): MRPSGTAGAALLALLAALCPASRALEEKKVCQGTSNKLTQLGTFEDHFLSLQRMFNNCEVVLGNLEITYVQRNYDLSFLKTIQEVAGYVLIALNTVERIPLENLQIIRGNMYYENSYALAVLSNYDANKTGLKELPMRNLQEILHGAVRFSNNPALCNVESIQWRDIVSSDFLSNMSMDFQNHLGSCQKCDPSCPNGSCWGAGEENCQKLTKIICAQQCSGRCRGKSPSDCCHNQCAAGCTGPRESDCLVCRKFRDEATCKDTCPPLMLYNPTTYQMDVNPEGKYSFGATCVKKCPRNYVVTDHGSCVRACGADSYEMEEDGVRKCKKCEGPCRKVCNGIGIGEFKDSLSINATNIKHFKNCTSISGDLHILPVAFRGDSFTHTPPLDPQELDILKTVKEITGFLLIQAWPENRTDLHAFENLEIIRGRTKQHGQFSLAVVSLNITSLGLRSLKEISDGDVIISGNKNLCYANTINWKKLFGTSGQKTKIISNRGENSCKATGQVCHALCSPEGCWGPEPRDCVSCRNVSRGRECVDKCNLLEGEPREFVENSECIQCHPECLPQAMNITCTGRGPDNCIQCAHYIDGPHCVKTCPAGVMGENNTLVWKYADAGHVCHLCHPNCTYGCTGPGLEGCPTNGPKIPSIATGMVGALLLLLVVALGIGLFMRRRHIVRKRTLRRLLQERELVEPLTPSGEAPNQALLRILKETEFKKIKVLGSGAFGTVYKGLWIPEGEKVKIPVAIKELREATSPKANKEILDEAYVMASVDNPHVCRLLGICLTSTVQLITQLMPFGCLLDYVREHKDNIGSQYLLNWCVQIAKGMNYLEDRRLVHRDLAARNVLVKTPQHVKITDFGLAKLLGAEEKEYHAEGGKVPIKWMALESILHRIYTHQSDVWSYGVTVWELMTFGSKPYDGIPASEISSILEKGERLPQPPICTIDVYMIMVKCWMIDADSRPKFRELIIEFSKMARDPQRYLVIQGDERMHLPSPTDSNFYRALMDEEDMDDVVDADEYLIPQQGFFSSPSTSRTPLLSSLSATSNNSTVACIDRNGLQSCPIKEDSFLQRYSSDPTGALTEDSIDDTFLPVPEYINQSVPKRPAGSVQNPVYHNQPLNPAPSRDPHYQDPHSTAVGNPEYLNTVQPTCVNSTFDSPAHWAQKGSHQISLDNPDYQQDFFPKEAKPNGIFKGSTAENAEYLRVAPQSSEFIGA
The target of assay [8] is Follistatin-related protein 3 (Homo sapiens) (UniProt O95633). Nature of the assay: compounds binding follistatin-related protein 3 – biochemical, small-molecule microarray, 635 nm fluorescence, primary screen (AID 1105).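 Note: score merges emission near 667 nm and signal to noise per printed spot across three slides.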 The settings on record: FSTL3 binding, higher = more signal.
Sequence of Follistatin-related protein 3 (Homo sapiens) (O95633 whole entry, looked up): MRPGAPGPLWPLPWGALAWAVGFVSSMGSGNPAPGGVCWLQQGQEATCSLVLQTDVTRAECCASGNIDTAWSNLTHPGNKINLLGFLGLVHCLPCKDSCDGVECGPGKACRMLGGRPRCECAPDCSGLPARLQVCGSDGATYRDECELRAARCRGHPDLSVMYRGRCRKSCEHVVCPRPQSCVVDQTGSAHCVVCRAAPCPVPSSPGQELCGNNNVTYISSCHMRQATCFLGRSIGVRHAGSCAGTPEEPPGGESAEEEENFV
Assay [9] has as its target Dickkopf-related protein 1 (Homo sapiens) (UniProt O94907). Nature of the assay: small molecules binding DKK1 protein – biochemical, small-molecule microarray, 635 nm fluorescence scan, primary screen (AID 1106).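 Note: score merges emission near 667 nm with signal to noise over three replicate slides.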 The settings on record: higher = more signal.
The test system of assay [10] is Inhibin beta A chain (activin A). The experiment in a line: small molecules binding activin A – biochemical, small-molecule microarray, 635 nm fluorescence scan, primary screen (AID 1107).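 Note: mouse activin A protein probed at 4.33 µg/mL on printed slides; score merges bound-protein fluorescence near 667 nm with spot signal-to-noise.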 The settings on record: INHBA, higher = more signal.
Assay [11] relates to Human papillomavirus type 1a protein E7 (residues 44-93). Nature of the assay: small molecules binding HPV E7 44-93 – biochemical, small-molecule microarray, residues 44-93, 635 nm fluorescence, primary screen (AID 1108).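 Note: E7 fragment applied at 1 µg/mL in TBST for 1 h at 4 C; score combines spot fluorescence with its signal to noise ratio.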 The settings on record: fluorescence 635 nm, higher = more signal.
A short description of assay [12]: hepatitis C replication reporter changes, two-sided – Huh7 cells, luciferase reporter, HCV replication inhibitor project, primary screen (AID 1109).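 Note: huh7 hepatoma cells harbouring a luciferase neomycin HCV replicon reporter; luciferase luminescence as measure of HCV replicon replication; test concentration not given here.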 The note with it: Huh7 HCV replicon luciferase reporter, 48 h; higher = more signal.
In assay [13] the target is Left-right determination factor 2 (Homo sapiens) (UniProt O00292). The experiment in a line: small molecules binding LEFTY2 protein – biochemical, small-molecule microarray, 635 nm fluorescence scan, primary screen (AID 1110). The note with it: higher = more signal.
Sequence of Left-right determination factor 2 (Homo sapiens) (O00292 whole entry, looked up): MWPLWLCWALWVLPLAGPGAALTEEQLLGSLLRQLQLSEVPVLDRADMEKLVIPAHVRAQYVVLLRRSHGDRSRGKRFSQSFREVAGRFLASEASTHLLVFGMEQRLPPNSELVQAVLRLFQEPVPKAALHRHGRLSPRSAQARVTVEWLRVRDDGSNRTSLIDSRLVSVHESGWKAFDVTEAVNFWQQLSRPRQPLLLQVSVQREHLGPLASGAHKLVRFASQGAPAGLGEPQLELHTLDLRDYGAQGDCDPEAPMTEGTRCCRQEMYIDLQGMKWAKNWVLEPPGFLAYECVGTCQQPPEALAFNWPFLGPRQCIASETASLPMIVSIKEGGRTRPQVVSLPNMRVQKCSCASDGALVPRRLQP
Assay [14] deals with Calmodulin-1 (Homo sapiens) (UniProt P0DP23). Nature of the assay: small molecules binding calmodulin-1 with EGTA – biochemical, small-molecule microarray, Cy5-labelled CALM1, profiling panel (AID 1111).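 Note: labelled calmodulin applied in Tris saline Tween buffer holding calcium plus EGTA and DTT.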 The settings on record: Cy5-CALM1 binding fluorescence, higher = more signal.
For assay [15] the target is unchanged. The experiment in a line: small molecules binding Ca-loaded calmodulin-1 – biochemical, small-molecule microarray, Cy5-labelled CALM1, plus calcium, artefact control for SMM control-protein annotation, profiling panel (AID 1112).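 Note: score merges spot fluorescence with signal to noise from triplicate slides.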 The note with it: Cy5-CALM1 binding fluorescence, higher = more signal.
The nature of assay [16]: probe aWnt5a binding to arrayed compounds – biochemical, biotinylated probe, 635/667 nm fluorescence, primary screen (AID 1113).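 Note: score merges 667 nm fluorescence intensity with signal-to-noise per printed feature.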 The note with it: small-molecule microarray, higher = more signal.
Assay [17] in a line: probe aShh binding to arrayed compounds – biochemical, biotinylated probe, 635/667 nm fluorescence, primary screen (AID 1114).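 Note: probe is biotin-labelled aShh protein from a stem cell growth factor screen; measures binding of labelled protein to compounds printed on the slide; score merges feature fluorescence at 667 nm with signal-to-noise.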 The settings on record: small-molecule microarray, higher = more signal.
Assay [18] can be described thus: probe aNog binding to arrayed compounds – biochemical, biotinylated probe, 635/667 nm fluorescence, primary screen (AID 1115).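 Note: probe is biotinylated aNog protein used at 0.15 µg/mL for 1 h at 4 C; z-score combines 667 nm fluorescence of each spot with its signal to noise.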 The settings on record: small-molecule microarray, higher = more signal.
Assay [19] deals with Torsin-1A-interacting protein 1 (Homo sapiens) (UniProt Q5JTV8). Nature of the assay: compound microarray binding of lysate hLAP1 – cell lysate, small-molecule microarray, COS7 lysate, 635/667 nm fluorescence, primary screen (AID 1116). The note with it: 635 nm fluorescence, higher = more signal.
Sequence of Torsin-1A-interacting protein 1 (Homo sapiens) (Q5JTV8 whole entry, looked up): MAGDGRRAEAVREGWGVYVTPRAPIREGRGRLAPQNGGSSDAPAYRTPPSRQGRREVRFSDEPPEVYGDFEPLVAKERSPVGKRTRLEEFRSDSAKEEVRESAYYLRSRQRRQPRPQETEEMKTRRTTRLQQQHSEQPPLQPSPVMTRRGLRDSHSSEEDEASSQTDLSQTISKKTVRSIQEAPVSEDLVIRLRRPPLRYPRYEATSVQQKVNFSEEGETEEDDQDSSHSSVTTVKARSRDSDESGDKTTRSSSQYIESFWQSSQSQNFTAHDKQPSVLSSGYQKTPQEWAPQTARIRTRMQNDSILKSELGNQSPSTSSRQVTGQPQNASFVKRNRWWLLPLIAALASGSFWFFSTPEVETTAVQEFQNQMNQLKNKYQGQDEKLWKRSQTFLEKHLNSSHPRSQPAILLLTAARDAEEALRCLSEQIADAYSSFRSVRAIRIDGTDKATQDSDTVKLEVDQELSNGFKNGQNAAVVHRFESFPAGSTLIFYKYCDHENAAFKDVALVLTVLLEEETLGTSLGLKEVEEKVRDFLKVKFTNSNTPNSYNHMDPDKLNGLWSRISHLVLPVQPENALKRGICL
Assay [20] concerns the target Alpha-bungarotoxin (Bungarus multicinctus) (UniProt P60615). The experiment in a line: compounds binding labelled alpha-BTX control protein – biochemical, small-molecule microarray, Alexa647 label, 635/667 nm fluorescence, artefact control for SMM control protein annotation, profiling panel (AID 1117). The note with it: alpha-BTX-A647 binding fluorescence, higher = more signal.

Sequence of Dickkopf-related protein 1 (Homo sapiens) (O94907 whole entry, looked up): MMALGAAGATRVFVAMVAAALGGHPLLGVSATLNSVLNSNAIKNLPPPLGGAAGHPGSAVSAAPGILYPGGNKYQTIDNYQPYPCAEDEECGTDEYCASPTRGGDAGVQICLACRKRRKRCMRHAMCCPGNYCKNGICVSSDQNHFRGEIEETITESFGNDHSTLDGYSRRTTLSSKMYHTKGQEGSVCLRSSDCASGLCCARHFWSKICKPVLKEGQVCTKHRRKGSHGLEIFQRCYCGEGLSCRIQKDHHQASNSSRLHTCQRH
Sequence of Alpha-bungarotoxin (Bungarus multicinctus) (P60615 whole entry, looked up): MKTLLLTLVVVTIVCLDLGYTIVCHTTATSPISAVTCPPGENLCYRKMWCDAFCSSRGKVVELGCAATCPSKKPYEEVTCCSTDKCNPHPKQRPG

Consider `COCCCNC(=O)[C@@]1(c2ccc([N+](=O)[O-])cc2)CC(=O)N(CC23CC4CC(CC(C4)C2)C3)[C@@H]1c1ccc(CO)cc1`, for which the composite z-score in assay [1] was 1.61; in assay [2] it was 0.0245; in assay [3] it was -0.0133; in [5], 1.22; in [6] it was 1.31; in assay [7], 0.905. Besides, the composite z-score in assay [8] is 1.48; in [9] it was 1.08; in assay [10], 0.703; in [11], 1.37; in assay [13], 1.13; in assay [14], -0.121. Besides, the composite z-score is -0.548 in assay [15]; -0.109 in assay [16]; -0.0119 in assay [17]; -0.761 in assay [18]; 0.422 in [19]; 0.572 in assay [20]. For the same molecule, the values for the z-score in [4] and in [12] were 0.00653 (inactive) and -2.47, respectively.

`O=C1O[C@@H](c2ccccc2)[C@@H](c2ccccc2)N2[C@@H](c3ccc(OCCO)cc3)[C@]3(C(=O)Nc4ccc(C#CC5=CCCCC5)cc43)[C@@H](C(=O)O)[C@H]12`: the composite z-score was 0.87 in [1]; 0.82 in assay [2]; 0.431 in assay [3]; 0.43 in [5]; 0.661 in assay [6]; 0.257 in assay [7]. Besides, the composite z-score was 0.636 in [8]; 0.581 in assay [9]; 0.784 in assay [10]; 0.594 in assay [11]; 0.374 in [13]; 2.23 in assay [14]. Moreover, the composite z-score in assay [15] is 1.15; in assay [16] it was -0.102; in assay [17], -0.107; in assay [18] it was 0.167; in assay [19] it was 1.57; in assay [20], 2.89. Further, the z-score in assay [4] is 0.618 (inactive); in [12] it was -1.63.

Regarding `C=CCNC(=O)[C@@H]1[C@H]2C(=O)O[C@H](c3ccccc3)[C@H](c3ccccc3)N2[C@H](c2ccccc2OCCO)[C@@]12C(=O)Nc1ccc(C#CC3=CCCCC3)cc12`, the composite z-score in assay [1] was 0.71; in assay [2] it was -0.0328; in [3] it was 0.111; in [5], 1.22; in assay [6], 1.32; in [7], 0.478. The composite z-score was 1.38 in assay [8]; 0.479 in [9]; 0.982 in assay [10]; 1.41 in assay [11]; 0.604 in assay [13]; 1.09 in assay [14]. Further, the composite z-score was 0.17 in [15]; -0.0523 in [16]; 0.0611 in assay [17]; -0.278 in assay [18]; 0.668 in assay [19]; 1.24 in assay [20]. Further, the z-score is -0.829 (inactive) in [4] and -3.27 in assay [12].

Take `C=C(COC)C(=O)CC[C@@H](OC(=O)c1cccnc1)c1ccc(CO)o1`: the composite z-score in assay [1] was 0.691; in assay [2], -0.2; in [3] it was -0.237; in assay [5], 0.0396; in assay [6], 0.457; in assay [7], 0.182. The composite z-score is 0.916 in assay [8]; 0.611 in assay [9]; 1.58 in assay [10]; 0.369 in [11]; 0.355 in assay [13]; -0.0743 in assay [14]. Moreover, the composite z-score in assay [15] was -0.116; in assay [16] it was -0.1; in [17], -0.0977; in assay [18], 0.094; in assay [19] it was 0.424; in assay [20], 0.285. Also, the z-score was 1.86 (inactive) in assay [4] and -0.778 in [12].

Take `C=C(CCCC)/C(=C/C[C@H](OC(C)=O)c1ccc(CO)o1)c1cnc2ccccc2c1`: the composite z-score in [1] was 1.11; in assay [2] it was -0.179; in assay [3] it was -0.531; in [5], 1.35; in assay [6] it was 1.21; in assay [7] it was 0.497. For the same molecule, the composite z-score came out at 1.49 in assay [8]; 0.601 in assay [9]; 1.69 in assay [10]; 1.39 in assay [11]; 0.487 in [13]; 0.229 in [14]. Moreover, the composite z-score in assay [15] is -0.693; in assay [16], -0.0478; in assay [17] it was 0.292; in [18], -0.28; in assay [19], -0.092; in assay [20], 1.73. The z-score in assay [4] is -0.276 (inactive); in [12], -1.54.

Take `CC1CC/C=C\[C@H]2OC34C=CCN(Cc5ccccc5)C(=O)[C@H]3N(CCCCCO)C(=O)[C@@H]4C2C(=O)O1` (stereo not given in full): the composite z-score in assay [1] was -0.0545; in assay [2], -0.425; in [3], 0.144; in [5], -0.423; in [6], -1.42; in assay [7] it was -0.713. The composite z-score in assay [8] is -1.19; in assay [9], -0.892; in assay [10] it was -0.0407; in [11], -0.853; in assay [13], -0.918; in [14], -0.457. The composite z-score was 0.163 in assay [15]; -0.0981 in [16]; -0.345 in assay [17]; -0.0704 in assay [18]; 1.04 in assay [19]; 1.39 in [20]. In addition, the z-score in assay [4] was 0.537 (inactive); in assay [12] it was 0.28.

In the case of `CCC[C@@H]1C=C(C(=O)O)[C@H](c2ccc(C)cc2)N1S(=O)(=O)c1ccc(C)cc1`, the composite z-score is 0.706 in assay [1]; 0.36 in assay [2]; 0.817 in [3]; 0.74 in [5]; 0.415 in [6]; -0.278 in [7]. Also, the composite z-score is 0.192 in assay [8]; -0.435 in [9]; 0.71 in assay [10]; 1.36 in assay [11]; -0.442 in assay [13]; 0.665 in assay [14]. In addition, the composite z-score in [15] is 0.0233; in assay [16] it was -0.0819; in assay [17], 0.0815; in assay [18] it was 0.582; in assay [19], 0.959; in assay [20], 1.45. Also, the z-score is 1.04 (inactive) in assay [4] and 0.641 in [12].

Turning to `O=C/C=C/c1ccc2c(c1)OCO2`, the composite z-score is 0.229 in assay [1]; -0.295 in assay [2]; -0.475 in assay [3]; 0.562 in assay [5]; 0.469 in assay [6]; 0.614 in assay [7]. The composite z-score is 0.506 in [8]; 0.486 in assay [9]; 1.25 in assay [10]; 0.283 in [11]; 0.528 in assay [13]; -1.18 in assay [14]. The composite z-score in assay [15] was -0.755; in [16], -0.0748; in [17], -0.35; in [18], -0.441; in [19] it was 0.122; in assay [20], 0.591. The z-score in assay [4] is -0.675 (inactive); in assay [12], 0.301.
